Among the data in PubChem BioAssay (NCI) are growth values, retold here.

What all share (assay): NCI-60 one-dose screen, 48 h (100 = growth as untreated, 0 = no growth, -100 = all killed)
Holding throughout (conditions): 10 µM unless noted

Assay [1] relates to SR leukemia.
The test system of assay [2] is RPMI-8226 leukemia.
Assay [3] has as its system OVCAR-8 ovarian.
The subject of assay [4] is OVCAR-5 ovarian.
Assay [5] deals with OVCAR-4 ovarian.
In assay [6] the test system is IGROV1 ovarian.
Assay [7] has as its system OVCAR-3 ovarian.
Assay [8] relates to HS 578T breast.
The subject of assay [9] is NCI/ADR-RES ovarian.
Assay [10] concerns T-47D breast.
The test system of assay [11] is BT-549 breast.
Assay [12] relates to MDA-MB-435 melanoma.
The test system of assay [13] is SW-620 colon.
Assay [14] deals with MCF7 breast.
Assay [15] relates to HCT-116 colon.
The test system of assay [16] is HCC-2998 colon.
In assay [17] the test system is KM12 colon.
The subject of assay [18] is SK-OV-3 ovarian.

SMILES strings stand for the structures. Compounds without any hit were thinned out: in the full panel of roughly 83,000, 20% have a hit.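 Each cell line was grown in a 96-well plate and treated with one concentration of compound for 48 hours. Values below 10 were considered active.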 A number with no mark means an inactive call. Activity calls are given as the source filed them.

For the compound `O=C(NNc1nc2cc(F)c(F)cc2n2cccc12)c1ccncn1`, the growth in assay [1] was 14.6%; in assay [2] it was 16.9%; in [3], 17.5%; in [4], 39%; in [5], 3.66% (active); in assay [6] it was 15.7%. The growth in [7] was 12.7%; in [8] it was 48.2%; in assay [9], 5.95% (active); in [10], 15.1%; in [11], 28.7%; in [12] it was 33%. Further, the growth is 23.5% in assay [13]; 6% (active) in assay [14]; 20.4% in assay [15]; 53.3% in [16]; 21.4% in assay [17].

As for `O=C(NNc1nc2cc(F)cc(F)c2n2cccc12)c1ccncn1`, the growth in assay [1] is 4.42% (active); in assay [2], 9.13% (active); in assay [3] it was 12.5%; in assay [4] it was 40.9%; in [5], 4.29% (active); in assay [6], 15.1%. In addition, the growth was 8.94% (active) in assay [7]; 34% in assay [8]; 1.44% (active) in assay [9]; -1.57% (active) in assay [10]; 12.2% in [11]; 26.3% in [12]. Also, the growth in assay [13] is 20.8%; in [14], 4.99% (active); in assay [15], 18.6%; in assay [16], 57.5%; in [17], 21.6%.

Turning to `COc1ccc(C(=O)c2c(N)c(C#N)cn2-c2cccc(OC)c2)cc1`, the growth in assay [1] was 27%; in assay [2], 22.1%; in assay [3], 34.2%; in assay [4] it was 56.9%; in assay [5] it was 63.1%; in [6], 32%. The growth in assay [7] was 30.3%; in assay [8], 11%; in [9] it was 9.32% (active); in [10], 16%; in [11], 41.9%; in assay [12], -37.3% (active). The growth in [13] was 9.11% (active); in assay [14] it was 17.5%; in [15], 16.8%; in assay [16], 56.1%; in assay [17], 23.7%.

As for `O=[N+]([O-])c1ccc(-c2nnc(SCc3ccc(O)c4ncccc34)o2)cc1`, the growth is 45% in assay [1]; 15% in [2]; 22% in assay [3]; 49% in [4]; 17.3% in assay [5]; 11.1% in [18]. For the same compound, the growth in [7] was 8.31% (active); in assay [8], 2.14% (active); in assay [9], 25.3%; in [10] it was 9.66% (active); in assay [11], 27.4%; in assay [12] it was 19%. Besides, the growth in [13] was 20.5%; in assay [14], 6.95% (active); in assay [15] it was 12.7%; in assay [16], 28%; in assay [17], 13.8%.

With `O=C(CCCCCCN1CC(=O)N2[C@@H](c3cccc(Cl)c3)c3[nH]c4ccccc4c3C[C@H]2C1=O)NO`, the growth in [1] was 39.5%; in [2], 15%; in assay [3], 34.8%; in [4], 54.3%; in assay [5], 61%; in [6] it was 4.61% (active). For the same compound, the growth was 36.3% in assay [7]; 69.3% in assay [8]; 94.3% in assay [9]; 19.6% in assay [10]; 82.7% in assay [11]; 31.2% in assay [12]. Further, the growth was 26.3% in assay [13]; 38% in assay [14]; 14.8% in [15]; 72.1% in [16]; 54.9% in assay [17].

As for `CCOP(=O)(OCC)OC[C@]12CCC(C)(C)C[C@H]1C1=CC[C@@H]3[C@@]4(C)C/C(=C\c5cccnc5)[C@H](OP(=O)(OCC)OCC)C(C)(C)[C@@H]4CC[C@@]3(C)[C@]1(C)CC2`, the growth in assay [1] was 3.36% (active); in assay [2], -10.3% (active); in assay [3], 28.9%; in assay [4], 50.1%; in [5], 27.6%; in assay [6] it was 42.6%. The growth was 28.5% in [7]; 61.1% in assay [8]; 52.3% in assay [9]; 16.1% in assay [10]; 33.4% in assay [11]; 31.2% in assay [12]. In addition, the growth was 25.9% in assay [13]; 6.1% (active) in assay [14]; 11.1% in [15]; 33.1% in [16]; 23.6% in [17].

Consider `O=C(CSc1nnc(-c2ccc(Cl)cc2)n1-c1ccccc1)Nc1ccc(F)cc1`, for which the growth is 76.4% in assay [1]; 89.5% in assay [2]; 74% in assay [3]; 97.4% in assay [4]; 98.3% in [5]; 83.8% in [18]. In addition, the growth is 87.7% in [7]; 61.4% in [8]; 77.9% in assay [9]; 80.4% in [10]; 93.2% in assay [11]; 92.9% in [12]. Moreover, the growth is 82.3% in [13]; 81.6% in assay [14]; 46% in [15]; 100% in [16]; 82.4% in [17].

Consider `CCN1C(=O)N(CC)C2C1NN=C1SC(c3ccccc3)=CC(=O)N12` (stereo not given), for which the growth in assay [1] was 16.2%; in assay [2], 4.35% (active); in assay [3], 18.2%; in assay [4], 29.1%; in assay [5], 72.5%; in assay [18], 42.2%. Further, the growth was 3.22% (active) in assay [8]; 19.2% in assay [9]; 42.1% in [10]; -4.35% (active) in assay [11]; -33.3% (active) in [12]; 18.3% in assay [13]. For the same compound, the growth in assay [14] was 17.7%; in [15], 14.9%; in [16] it was 21.1%; in assay [17], 27.2%.
